Molecules are shown by their SMILES. Inconclusive results are not listed. The source holds several records for some structures; these can differ, active in one and inactive in another. Calls of active or inactive are those of the source. How the source made its calls, unless noted: active means hit-call score of the fitted dose curve at least 0.9, where 1 is the maximum; inactive means score below 0.9.

Read-out in assay [1]: NAD(P)H dehydrogenase [quinone] 1 (NQO1), NQO1 (gene 1728)
The assay is described as follows: LTEA_HepaRG_NQO1: Life Technologies and Expression Analysis (LTEA) Assay for NAD(P)H dehydrogenase [quinone] 1 (NQO1) using HepaRG (AID 2283526). The note with it: mRNA level, 48 h; actives raise or lower the signal. In outline: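 qRT-PCR read-out (Fluidigm TaqMan), normalized to three housekeeping genes, after 48 h chemical exposure of HepaRG cells. Concentrations: eight points, top 100 uM, half-log steps, 0.5% DMSO vehicle. Gain or loss of signal fitted relative to DMSO.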

Read-out in assay [2]: Nuclear factor erythroid 2-related factor 2 (Homo sapiens) (UniProt Q16236)
The assay is described as follows: LTEA_HepaRG_NFE2L2: Life Technologies and Expression Analysis (LTEA) Assay for Nuclear factor erythroid 2-related factor 2 (NFE2L2) Transcription Factor using HepaRG (AID 2283527). The conditions noted are these: mRNA level, 48 h; actives raise or lower the signal. Summed up:
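Human liver HepaRG line treated in duplicate for 48 h with an eight-point series topping at 100 uM. Gene expression of NFE2L2 by qRT-PCR, bidirectionally fitted against the vehicle control.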

Read-out in assay [3]: succinate dehydrogenase complex iron sulfur subunit B (SDHB), SDHB (gene 6390)
The assay can be described thus: LTEA_HepaRG_SDHB: Life Technologies and Expression Analysis (LTEA) Assay for succinate dehydrogenase complex iron sulfur subunit B (SDHB) using HepaRG (AID 2283528). The note with it: mRNA level, 48 h; actives raise or lower the signal. In outline:
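SDHB transcript level read by TaqMan qRT-PCR, housekeeping-normalised (ACTB, GAPDH, POLR2A), after 48 h chemical treatment of plated HepaRG cells; eight concentrations top 100 uM, half-log steps, 0.5% DMSO, duplicates; fitted both directions against DMSO.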

Read-out in assay [4]: Signal transducer and activator of transcription 3 (Homo sapiens) (UniProt P40763)
The assay is described as follows: LTEA_HepaRG_STAT3: Life Technologies and Expression Analysis (LTEA) Assay for Signal transducer and activator of transcription (STAT3) using HepaRG (AID 2283529). The conditions noted are these: mRNA level, 48 h; actives raise or lower the signal. In outline: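 In this transcriptional endpoint, HepaRG cultures receive test chemicals at up to 100 uM for 48 h, tested in duplicate. STAT3 mRNA is normalized to ACTB, GAPDH and POLR2A.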

Read-out in assay [5]: solute carrier (SLCO1B1), SLCO1B1 (gene 10599)
The assay is described as follows: LTEA_HepaRG_SLCO1B1: Life Technologies and Expression Analysis (LTEA) Assay for solute carrier (SLCO1B1) using HepaRG (AID 2283530). The conditions noted are these: mRNA level, 48 h; actives raise or lower the signal. Summed up:
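SLCO1B1 transcript read by qRT-PCR (Fluidigm arrays), normalized to three housekeeping genes, after 48 h chemical exposure of HepaRG cells; bidirectional concentration-response fitting versus 0.5% DMSO baseline. Eight-point half-log series, maximum 100 uM.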

Read-out in assay [6]: sulfotransferase 2A1 (SULT2A1), SULT2A1 (gene 6822)
The assay is described as follows: LTEA_HepaRG_SULT2A1: Life Technologies and Expression Analysis (LTEA) Assay for sulfotransferase 2A1 (SULT2A1) using HepaRG (AID 2283531). The note with it: mRNA level, 48 h; actives raise or lower the signal. In outline: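 HepaRG, 48 h chemical exposure, 8-pt half-log curve from 100 uM in 0.5% DMSO, duplicates. Readout: TaqMan qRT-PCR of SULT2A1 mRNA, housekeeping-normalized. Bidirectional fit vs DMSO baseline.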

Read-out in assay [7]: Transforming Growth Factor (TGFA), TGFA (gene 7039)
The assay is described as follows: LTEA_HepaRG_TGFA: Life Technologies and Expression Analysis (LTEA) Assay for Transforming Growth Factor (TGFA) using HepaRG (AID 2283532). The note with it: mRNA level, 48 h; actives raise or lower the signal. Summed up:
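Gene expression of TGFA was quantified by qRT-PCR after human HepaRG cells were treated for 48 h with test chemicals (eight concentrations, highest 100 uM, 0.5% DMSO). Activity in either direction was fitted relative to DMSO.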

Read-out in assay [8]: Transforming Growth Factor (TGFB1), TGFB1 (gene 7040)
The assay is described as follows: LTEA_HepaRG_TGFB1: Life Technologies and Expression Analysis (LTEA) Assay for Transforming Growth Factor (TGFB1) Transporter using HepaRG (AID 2283533). The note with it: mRNA level, 48 h; actives raise or lower the signal. Summed up: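 qRT-PCR readout of TGFB1 transcript in HepaRG lysates, normalized to three housekeeping genes; gain or loss of signal fitted relative to 0.5% DMSO vehicle. Exposure: 48 h, 8-point curve from 100 uM, duplicate wells.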

Read-out in a further assay: TIMP1, TIMP1 (gene 7076)
The assay is described as follows: LTEA_HepaRG_TIMP1: Life Technologies and Expression Analysis (LTEA) Assay for TIMP1 using HepaRG (AID 2283534).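 Further: TaqMan qRT-PCR signal normalized to ACTB GAPDH and POLR2A housekeeping genes.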 The note with it: mRNA level, 48 h; actives raise or lower the signal. Summed up: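 HepaRG, 48 h exposure, 8-pt half-log series from 100 uM in 0.5% DMSO, duplicates; TIMP1 transcript by Fluidigm qRT-PCR, housekeeping-normalized; bidirectional curve fit vs DMSO baseline.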

Read-out in assay [9]: Tumor necrosis factor receptor 1 (TNFRSF1A), TNFRSF1A (gene 7132)
The assay can be described thus: LTEA_HepaRG_TNFRSF1A: Life Technologies and Expression Analysis (LTEA) Assay for Tumor necrosis factor receptor 1 (TNFRSF1A) using HepaRG (AID 2283535). The note with it: mRNA level, 48 h; actives raise or lower the signal. In outline:
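HepaRG, 48 h plating then 48 h chemical exposure, serum-free induction media; 8-pt CRC from 100 uM, half-log, 0.5% DMSO vehicle, duplicates. Readout: TaqMan qRT-PCR (Fluidigm), housekeeping-gene normalized; bidirectional fit vs DMSO.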

Read-out in assay [10]: Thyroid Hormone Responsive (THRSP), THRSP (gene 7069)
The assay can be described thus: LTEA_HepaRG_THRSP: Life Technologies and Expression Analysis (LTEA) Assay for Thyroid Hormone Responsive (THRSP) using HepaRG (AID 2283536). The note with it: mRNA level, 48 h; actives raise or lower the signal. Summed up: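 Cell model: human HepaRG, approx. 100,000 cells/well, 0.5% DMSO vehicle. Exposure lasts 48 h; phenobarbital 1 mM serves as induction positive control. Gene expression is measured by qRT-PCR against three endogenous control genes.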

Read-out in assay [11]: Cellular tumor antigen p53 (Homo sapiens) (UniProt P04637)
The assay is described as follows: LTEA_HepaRG_TP53: Life Technologies and Expression Analysis (LTEA) Assay for Tumor Protein P53 (TP53) using HepaRG (AID 2283537). The note with it: mRNA level, 48 h; actives raise or lower the signal. In outline:
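TP53 transcript measured by qRT-PCR, normalized to three housekeeping genes, after 48 h treatment of human HepaRG cultures with chemicals from 100 uM downward in half-log steps (0.5% DMSO vehicle, serum-free induction medium). Up- or down-regulation fitted against DMSO.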

Read-out in assay [12]: UDP glucuronosyltransferase (UGT1A1), UGT1A1 (gene 54658)
The assay is described as follows: LTEA_HepaRG_UGT1A1: Life Technologies and Expression Analysis (LTEA) Assay for UDP glucuronosyltransferase (UGT1A1) using HepaRG (AID 2283538). The note with it: mRNA level, 48 h; actives raise or lower the signal. In outline:
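HepaRG, 48 h chemical exposure (top 100 uM, half-log 8-pt, 0.5% DMSO vehicle), duplicate wells; qRT-PCR (TaqMan, Fluidigm array) for UGT1A1 mRNA, housekeeping-normalized; bidirectional curve fit vs DMSO baseline.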

Read-out in assay [13]: UDP glucuronosyltransferase (UGT1A6), UGT1A6 (gene 54578)
The assay can be described thus: LTEA_HepaRG_UGT1A6: Life Technologies and Expression Analysis (LTEA) Assay for UDP glucuronosyltransferase (UGT1A6) using HepaRG (AID 2283539). The conditions noted are these: mRNA level, 48 h; actives raise or lower the signal. Summed up:
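qRT-PCR readout of UGT1A6 mRNA (normalized to ACTB/GAPDH/POLR2A) in differentiated HepaRG cells after 48 h chemical exposure; 8 concentrations, top 100 uM, half-log steps, 0.5% DMSO. Bidirectional curve fit relative to DMSO baseline.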

Read-out in assay [14]: X-box binding protein 1 (XBP1), XBP1 (gene 7494)
The assay is described as follows: LTEA_HepaRG_XBP1: Life Technologies and Expression Analysis (LTEA) Assay for X-box binding protein 1 (XBP1) using HepaRG (AID 2283540). The conditions noted are these: mRNA level, 48 h; actives raise or lower the signal. Summed up:
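HepaRG, 48 h exposure, 8-pt half-log CRC top 100 uM, 0.5% DMSO vehicle, duplicates. Readout: TaqMan qRT-PCR of XBP1 mRNA, housekeeping-normalised (ACTB/GAPDH/POLR2A); bidirectional fit vs DMSO baseline.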

Assay [15] can be described thus: LTEA_HepaRG_LDH_cytotoxicity: Cytotoxicity Assessment in the Life Technologies and Expression Analysis (LTEA) Assay (AID 2283563; active means hit-call score of the fitted dose curve at least 0.9, where 1 is the maximum;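 on AC50: LDH activity released into spent culture medium as a marker of cell death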). Summed up:
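HepaRG (human liver line), 48 h exposure, 8-pt half-log series from 100 uM, 0.5% DMSO vehicle, duplicates. Read-out: LDH in spent medium. Positive-direction fit vs DMSO baseline.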

Assay [16] in a line: TOX21_p53_BLA_p2_viability: Viability Assessment in the Tox21 HCT-116 p53 Agonism Beta-lactamase Assay, Phase 2 (AID 2283591; active means hit-call score of the fitted dose curve at least 0.9, where 1 is the maximum;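 further: actives lower the ATP signal meaning cytotoxicity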). Summed up:
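HCT-116 p53-bla cells (4000/well) rested 5 h at 37C, then received compounds in DMSO (217-fold dilution) for 16 h at 37C, 5% CO2. After the CCF4 read, CellTiter-Glo was added; ATP luminescence was read after 30 min at room temperature.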

Assay [17] addresses Cellular tumor antigen p53 (Homo sapiens) (UniProt P04637). The assay is described as follows: TOX21_p53_BLA_p2_ratio: Tox21 HCT-116 p53 Agonism Beta-lactamase Assay, Ratio, Phase 2 (AID 2283592; active means hit-call score of the fitted dose curve at least 0.9, where 1 is the maximum). Summed up:
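Readout: blue/green (460/530 nm) FRET emission ratio after 2 h CCF4-AM loading at room temperature, excitation 405 nm. HCT116 p53 bla cells, 16 h compound exposure at 37C, 5% CO2; agonist direction fitted against DMSO baseline.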

Assay [18] is described as follows: ATG_XTT_Cytotoxicity: Cytotoxicity Assessment in the Attagene TRANS-FACTORIAL HepG2 Assay (AID 2283584; active means hit-call score of the fitted dose curve at least 0.9, where 1 is the maximum). In outline:
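XTT readout of cell number in transfected HepG2 cells, 24 h post-dosing; DMSO serves as negative control and baseline, with activity taken as loss of viability signal.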

Assay [19] in a line: TOX21_p53_BLA_p3_viability: Viability Assessment in the Tox21 HCT-116 p53 Agonism Beta-lactamase Assay, Phase 3 (AID 2283593; active means hit-call score of the fitted dose curve at least 0.9, where 1 is the maximum;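 further: cells exposed to compound for 16 h before reading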). In outline:
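HCT-116 cells (4000/well) rested 5 h at 37C, then got DMSO compounds by pin tool (217-fold dilution) for 16 h at 37C, 5% CO2. After the bla read, CellTiter-Glo was added and luminescence read at 30 min, room temperature.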

Chain of Cellular tumor antigen p53 (Homo sapiens) (P04637 whole entry, looked up): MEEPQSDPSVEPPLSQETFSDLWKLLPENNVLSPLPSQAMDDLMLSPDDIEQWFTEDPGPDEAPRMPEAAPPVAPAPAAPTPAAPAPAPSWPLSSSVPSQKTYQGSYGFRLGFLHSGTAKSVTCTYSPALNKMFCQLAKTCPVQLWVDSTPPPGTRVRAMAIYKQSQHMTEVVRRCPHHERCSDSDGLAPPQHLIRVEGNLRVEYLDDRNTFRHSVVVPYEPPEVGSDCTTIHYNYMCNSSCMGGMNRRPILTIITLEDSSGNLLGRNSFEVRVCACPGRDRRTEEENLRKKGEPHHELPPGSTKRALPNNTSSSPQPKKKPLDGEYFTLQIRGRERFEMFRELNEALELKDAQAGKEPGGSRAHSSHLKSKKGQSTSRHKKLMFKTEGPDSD
Chain of Signal transducer and activator of transcription 3 (Homo sapiens) (P40763 whole entry, looked up): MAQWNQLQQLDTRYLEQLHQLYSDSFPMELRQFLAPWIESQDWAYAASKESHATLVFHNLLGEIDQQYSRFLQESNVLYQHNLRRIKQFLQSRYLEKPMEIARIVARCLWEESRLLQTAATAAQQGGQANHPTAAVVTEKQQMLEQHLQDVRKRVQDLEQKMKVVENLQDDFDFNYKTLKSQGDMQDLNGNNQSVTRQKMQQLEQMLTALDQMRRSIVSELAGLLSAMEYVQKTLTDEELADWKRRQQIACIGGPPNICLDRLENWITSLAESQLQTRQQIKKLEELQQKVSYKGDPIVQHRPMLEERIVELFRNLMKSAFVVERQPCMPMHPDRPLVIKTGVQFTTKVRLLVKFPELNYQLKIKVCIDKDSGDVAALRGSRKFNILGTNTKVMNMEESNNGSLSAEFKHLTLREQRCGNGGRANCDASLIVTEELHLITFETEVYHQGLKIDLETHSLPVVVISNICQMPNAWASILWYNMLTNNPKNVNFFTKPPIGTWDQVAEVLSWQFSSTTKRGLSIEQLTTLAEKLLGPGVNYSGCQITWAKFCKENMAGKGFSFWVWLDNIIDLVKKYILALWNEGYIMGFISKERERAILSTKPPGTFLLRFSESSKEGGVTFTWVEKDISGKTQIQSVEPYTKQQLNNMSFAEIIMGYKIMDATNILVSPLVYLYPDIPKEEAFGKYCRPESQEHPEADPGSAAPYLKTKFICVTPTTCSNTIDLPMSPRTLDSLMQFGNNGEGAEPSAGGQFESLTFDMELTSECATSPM
Chain of Nuclear factor erythroid 2-related factor 2 (Homo sapiens) (Q16236 whole entry, looked up): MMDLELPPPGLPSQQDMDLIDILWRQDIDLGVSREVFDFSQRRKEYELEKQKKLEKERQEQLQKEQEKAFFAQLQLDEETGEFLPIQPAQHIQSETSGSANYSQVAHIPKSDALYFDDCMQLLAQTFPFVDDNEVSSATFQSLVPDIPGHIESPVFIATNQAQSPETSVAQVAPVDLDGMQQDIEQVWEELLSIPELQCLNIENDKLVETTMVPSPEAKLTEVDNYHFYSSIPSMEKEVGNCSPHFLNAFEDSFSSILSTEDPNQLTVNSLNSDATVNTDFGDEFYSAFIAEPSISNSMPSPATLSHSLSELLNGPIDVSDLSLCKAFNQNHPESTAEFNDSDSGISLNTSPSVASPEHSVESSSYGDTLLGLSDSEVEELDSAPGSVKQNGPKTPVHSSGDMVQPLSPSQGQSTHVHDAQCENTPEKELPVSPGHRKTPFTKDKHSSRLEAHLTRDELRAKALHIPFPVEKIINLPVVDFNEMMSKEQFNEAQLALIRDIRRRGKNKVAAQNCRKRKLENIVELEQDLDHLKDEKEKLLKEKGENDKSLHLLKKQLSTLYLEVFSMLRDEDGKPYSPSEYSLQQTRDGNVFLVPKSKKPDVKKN

On to `CCCCSP(=O)(SCCCC)SCCCC`, for which the call in assay [1], in assay [3], in [4], in assay [5], in [6] and in assay [7] was inactive. Further, the outcome in assay [8] is “inactive”; in the assay with TIMP1, TIMP1 (gene 7076), “inactive”; in assay [9], “inactive”; in assay [10] it was “inactive”; in [11] it was “inactive”; in assay [12], “inactive”. In addition, the outcome in assay [13], in [14], in assay [16] and in [17] was inactive. The AC50 in assay [2] was 78 µM (active); in assay [15], 63.5 µM (active).
`CCC(=O)Nc1ccc(Cl)c(Cl)c1`: the molecule was called inactive in assay [1], in assay [3], in assay [4], in [5], in [6] and in assay [7]. Also, the outcome in assay [8] was “inactive”; with TIMP1, TIMP1 (gene 7076), “inactive”; in assay [9] it was “inactive”; in assay [10], “inactive”; in assay [11] it was “inactive”; in assay [13], “inactive”. The result in assay [14], in [15], in [18], in assay [16], in assay [17] and in [19] was inactive. For the same molecule, the AC50 was 32.2 µM (active) in assay [2], 26.7 µM (active) in assay [12] and 88 µM (active) in assay [17].
Turning to `CCC(CC)Nc1c([N+](=O)[O-])cc(C)c(C)c1[N+](=O)[O-]`, the outcome in assay [1], in [2], in assay [3], in assay [4], in assay [6] and in assay [7] was inactive. The outcome in assay [8] is “inactive”; with TIMP1, TIMP1 (gene 7076) it was “inactive”; in assay [9] it was “inactive”; in assay [11] it was “inactive”; in assay [13], “inactive”; in assay [14] it was “inactive”. Besides, the molecule was called inactive in [15], in assay [18], in assay [16], in [17] and in [19]. Also, the AC50 was 50 µM (active) in assay [5], 36.7 µM (active) in assay [10] and 28.2 µM (active) in assay [12].

By AC50 is commonly meant the concentration at which the activity in the assay is half-maximal.

Values taken from PubChem BioAssay (EPA / NIEHS).
